Bioassay records deposited in PubChem by The Scripps Research Institute Molecular Screening Center.
Shown are actives, neighbours in structure and some others; about 4.1% of the full set was active somewhere.
hcDAF12 agonist: H. contortus DAF-12 nuclear receptor activators, primary screen, cell-based, luminescence, HEK293, lit1-tk-luc reporter; HEK293 hcDAF-12 lit1-tk-luc reporter; 0% DMSO, 100% Δ7-dafachronic acid; activation, % at 6.8 µM; 1.4% of 370,000 active;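 active = activation above the mean of all tested compounds plus 3 SD, cut at about 5.5% in these data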
ssDAF-12 act: S. stercoralis DAF-12 nuclear receptor activators, primary screen, cell-based, luminescence, HEK293, GRIP1 co-expression, lit1-tk-luc. activation, % at 6.8 µM. 1% of 370,000 active. Nuclear hormone receptor DAF-12 (Strongyloides stercoralis). AID 652126, 2013. HEK293 ssDAF-12/GRIP1 lit1-tk-luc reporter; % of 3 µM dafachronic acid response;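 active = activation above the mean over all tested compounds plus 3 SD, cut at about 0.9% in these data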
DAX1 inh-1: DAX1 (NR0B1) inhibitors on StAR promoter, primary screen, cell-based, luminescence, SF-1 (NR5A1), full-length DAX-1; HEK293T StAR-luciferase reporter, SF-1/DAX-1 repression relief; inhibition, % at 6.8 µM; 1.1% of 370,000 active; AID 652010, 2013;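 active = inhibition above the mean over all tested compounds plus 3 SD, cut at about 3.6% in these data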;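 also: higher inhibition means more luminescence from relief of DAX-1 repression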
hgDAF-12 ag: H. glycines DAF-12 receptor agonists, primary screen, cell-based, luminescence, HEK293, GAL4 fusion, UAS-luciferase; HEK293 GAL4-hgDAF12 UAS-luciferase reporter, agonist luminescence; normalized to butyrate control; activation, % at 6.8 µM; 1.8% of 370,000 active;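 active = activation above a cutoff set at the mean of all screened compounds plus 3 SD, cut at about 10% in these data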
DAX1 inh-2: DAX1 (NR0B1) inhibitors, primary screen, cell-based, HEK293, Gal4-DAX1, luciferase luminescence. Nuclear receptor subfamily 0 group B member 1 (Homo sapiens), P51843. HEK293 Gal4-DAX1 luciferase reporter. inhibition, % at 6.75 µM. 0.99% of 340,000 active. AID 504766, 2011;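 active = inhibition above the mean over all tested compounds plus 3 SD, cut at about 4.2% in these data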;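 also: inhibition shows as a rise in luminescence from relieved DAX1 repression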
Target sequence (P51843 207-470 limits assumed): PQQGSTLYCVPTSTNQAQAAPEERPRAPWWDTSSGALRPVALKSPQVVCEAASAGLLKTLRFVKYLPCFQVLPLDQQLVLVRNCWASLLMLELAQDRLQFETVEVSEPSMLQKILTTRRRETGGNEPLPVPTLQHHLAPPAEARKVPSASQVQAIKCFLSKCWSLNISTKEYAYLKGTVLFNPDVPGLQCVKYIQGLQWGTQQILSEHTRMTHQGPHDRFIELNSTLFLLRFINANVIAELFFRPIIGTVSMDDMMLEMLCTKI
DAX1 conf: DAX1 (NR0B1) inhibitors relieving SF-1 repression, confirmation, cell-based, luminescence, HEK293T, full-length DAX-1, SF-1 activated StAR promoter. HEK293T StAR-promoter luciferase reporter, SF-1/DAX-1 repression. inhibition, % at 6.8 µM. 87% of 2,400 active. shares compounds with DAX1 inh-1;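 active = inhibition above the average of every tested compound plus 3 SD, cut at about 3.8% in these data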
SF1 mutant ctr: StAR reporter signal changes without DAX1, counter-screen for DAX1 inhibitor project, cell-based, luminescence, AF-2 mutant SF-1, transactivation; shares compounds with DAX1 inh-1; HEK293 StAR-luciferase, SF-1 AF2 mutant; inhibition, % at 6.8 µM; 78% of 2,400 active;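 active = inhibition above the mean of all tested compounds plus 3 SD, cut at about 3% in these data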
LXRb hcDAF ctr: LXR agonists, Gal4 luciferase reporter, confirmation, counter-screen for hcDAF-12 agonist project, cell-based, luminescence, HEK293, H. contortus campaign | shares compounds with hcDAF12 agonist | HEK293 Gal4-LXR tk-luc reporter, 24 h; normalized: DMSO 0%, positive control 100% | activation, % at 6.8 µM | 3,400 tested, under 10 active;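 active = mean percent activation of the reporter above a cutoff set as the average over tested compounds plus their standard deviation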
Target sequence (P55055 whole entry, looked up, the tested form may be a part): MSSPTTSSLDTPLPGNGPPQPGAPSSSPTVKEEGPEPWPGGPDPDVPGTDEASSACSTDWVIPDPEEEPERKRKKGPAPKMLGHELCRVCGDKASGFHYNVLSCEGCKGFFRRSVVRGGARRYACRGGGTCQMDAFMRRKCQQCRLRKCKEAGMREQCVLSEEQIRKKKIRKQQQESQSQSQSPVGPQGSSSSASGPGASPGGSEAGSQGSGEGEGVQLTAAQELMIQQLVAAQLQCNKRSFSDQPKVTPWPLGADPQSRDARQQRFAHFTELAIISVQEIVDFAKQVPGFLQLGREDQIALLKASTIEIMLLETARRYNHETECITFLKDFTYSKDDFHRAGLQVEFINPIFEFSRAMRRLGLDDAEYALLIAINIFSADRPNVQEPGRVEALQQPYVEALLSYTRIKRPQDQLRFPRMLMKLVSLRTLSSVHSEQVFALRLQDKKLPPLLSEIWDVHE
hcDAF12 conf: H. contortus DAF-12 receptor agonists, confirmation, cell-based, luminescence, HEK293, lit1-tk-luc, triplicate | activation, % at 6.8 µM | 61% of 3,400 active | shares compounds with hcDAF12 agonist | HEK293 hcDAF-12 lit1-tk-luc reporter; % of Δ7-dafachronic acid response;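 active = mean activation across triplicate tests above the threshold derived from the earlier primary screen, cut at about 5.5% in these data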
hgDAF12 ag: H. glycines DAF-12 receptor agonists, confirmation, cell-based, luminescence, HEK293, GAL4-LBD fusion | shares compounds with hgDAF-12 ag | HEK293 GAL4-hgDAF12 luciferase reporter, agonist mode; percent of butyrate response | activation, % at 6.8 µM | 80% of 3,300 active;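 active = mean activation over triplicate wells above the hit cutoff derived from the earlier primary screen, cut at about 11% in these data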
LXRb DAF12 ctr: LXR agonists, Gal4 luciferase reporter, confirmation, counter-screen for hgDAF-12 agonist project, cell-based, luminescence, HEK293, H. glycines campaign; shares compounds with hgDAF-12 ag; 24 h; activation, % at 6.8 µM; 3,300 tested, under 10 active;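 active = mean activation of the triplicate above a set limit carried over from the primary screen, none filed active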
A number is an active result; - = inactive; . = no result given.

SMILES | hcDAF12 agonist | ssDAF-12 act | DAX1 inh-1 | hgDAF-12 ag | DAX1 inh-2 | DAX1 conf | SF1 mutant ctr | LXRb hcDAF ctr | hcDAF12 conf | hgDAF12 ag | LXRb DAF12 ctr
CCCc1cc2c(OC)ccc(O)c2c(=O)n1C | - | - | - | - | . | . | . | . | . | . | .
Cc1ccc2nc(NC(=O)c3ccc4ncsc4c3)sc2c1 | - | - | 6.2 | 15 | - | 11 | 7.1 | . | . | 13 | -
CC1Cc2ccccc2N1C(=O)CSc1nc2ccccc2s1 (configuration not stated) | - | - | - | - | - | . | . | . | . | . | .
COc1nc(NCCO)nc(Nc2ccc([N+](=O)[O-])cc2)n1 | - | - | - | - | - | . | . | . | . | . | .
c1ccc2nc3c(nc2c1)[nH]c1ccccc13 | 7.0 | 1.7 | 4.6 | 18 | - | 14 | 7.6 | - | 11 | 17 | -
Cc1[nH][nH]c(=O)c1C(c1ccccc1[N+](=O)[O-])C(C#N)C#N (configuration not stated) | - | - | - | - | - | . | . | . | . | . | .
COc1ccc(S(=O)(=O)n2ccc(-c3cnc(-c4ccccc4)s3)n2)cc1 | - | - | - | - | - | . | . | . | . | . | .
O=C(N/N=C/c1cccc(O)c1)c1ccc2c(c1)OCCO2 | 13 | 1.1 | 19 | 18 | - | 17 | 9.4 | - | 8.5 | 18 | -
CN(C)S(=O)(=O)c1cccc(C(=O)NCCNC(=O)c2cccc(S(=O)(=O)N(C)C)c2)c1 | - | - | - | - | - | . | . | . | . | . | .
O=C(NOCc1ccccc1)c1ccc([N+](=O)[O-])cc1 | - | 1.8 | 7.3 | 15 | - | 9.7 | 5.2 | . | . | 12 | -
S=C(c1ccc(-c2ccc(Cl)cc2)o1)N1CCCCC1 | - | - | 5.3 | 15.4 | 4.8 | 14.8 | 9.0 | . | . | 19.7 | -
CC(=O)N1c2ccccc2C(=O)NCC1C(=O)NC(C)(C)C (configuration not stated) | - | - | - | - | . | . | . | . | . | . | .
COc1ccc(N=C2Sc3ccccc3[C@@H]3C[C@H]4[C@H](CON4C)CN23)c(OC)c1 | - | - | - | - | . | . | . | . | . | . | .
COC(=O)C1=C(C)N(Cc2cccc(C(F)(F)F)c2)C(=NCc2ccc(C(F)(F)F)cc2)NC1c1ccccc1C(F)(F)F (configuration not stated) | - | - | - | - | . | . | . | . | . | . | .
O=C(Nc1cccc(F)c1)c1ccc(-n2cncn2)c2ccoc12 | 9.4 | - | 9.0 | 17 | . | 16 | 5.4 | - | 9.5 | 17 | -
O=C(Nc1cccc(-c2ccc(N3CCCCC3)nn2)c1)c1ccco1 | - | 1.6 | 7.3 | 16.4 | - | - | 3.0 | . | . | 13.8 | -
COc1ccc2cc(CCC(C)=O)ccc2c1 | - | - | 5.2 | 14 | - | 9.6 | 7.9 | . | . | 16 | -
NC(=Nc1ccccc1)NC(=O)c1nc(Cl)c(N)nc1N | - | - | 5.4 | 17.2 | - | 8.2 | 6.4 | . | . | 14.2 | -
COc1ccc(S[C@]2(C(=O)N3CCCC3)CC(=O)N(C(=O)C3CC3)[C@@H]2c2ccc(OC)cc2)cc1 | - | - | - | - | . | . | . | . | . | . | .
Cc1ccc(NC(=O)c2cnccn2)cc1 | - | - | - | - | - | . | . | . | . | . | .
Cc1cc2c(nc1C)CCCN2S(=O)(=O)c1ccc(F)cc1 | - | - | - | - | . | . | . | . | . | . | .
O=C(NCc1ccccc1)[C@H]1CCCN1C(=O)[C@H]1CCCN1C(=O)c1ccc(F)cc1 | - | - | - | - | . | . | . | . | . | . | .
Cc1cccc(-c2noc(-c3ccc4c(c3)OCO4)n2)c1 | - | - | 4.8 | 13 | - | 13 | 5.0 | . | . | 14 | -
C=CCn1c(=S)[nH]c2cc(C(=O)Nc3ccc(F)cc3)ccc2c1=O | - | - | - | - | - | . | . | . | . | . | .
CC(C)Oc1cc(O)c2c(=O)c(-c3ccc(O)cc3)coc2c1 | 7.6 | - | 5.3 | 26 | - | 11 | 5.7 | - | - | 20 | -
SMILES | hcDAF12 agonist | ssDAF-12 act | DAX1 inh-1 | hgDAF-12 ag | DAX1 inh-2 | DAX1 conf | SF1 mutant ctr | LXRb hcDAF ctr | hcDAF12 conf | hgDAF12 ag | LXRb DAF12 ctr
O=C(Nc1cccc2cccnc12)c1cccc([N+](=O)[O-])c1 | - | - | - | - | - | . | . | . | . | . | .
O=C(N/N=C/c1ccccc1[N+](=O)[O-])c1ccc2c(c1)OCCO2 | 6.2 | - | 5.6 | 24 | - | 11 | 4.8 | . | . | 15 | -
C=CCN1C/C(=C/c2ccccc2)N2C(=O)CC(c3ccccc3)N=C12 (configuration not stated) | - | - | . | - | . | . | . | . | . | . | .
O=C(O)c1cccc(N/N=C/c2ccc(-c3ccccc3)cc2)c1 | - | - | 4.7 | 16 | - | 22 | 10 | . | . | 27 | -
COC(=O)C1=C(C)N(Cc2cccc(C(F)(F)F)c2)C(=NCc2ccc(OC)cc2)NC1c1cccc(C(F)(F)F)c1 (configuration not stated) | - | - | - | - | . | . | . | . | . | . | .
NC(=O)c1ncn([C@@H]2O[C@H](C(=O)N[C@H](Cc3c[nH]c4ccccc34)C(=O)NCC(=O)N3CCCCC3)[C@@H](O)[C@H]2O)n1 | - | - | - | - | . | . | . | . | . | . | .
Cc1ccc(NC(=O)c2ccn(C)n2)c(Br)c1 | - | - | 5.9 | 14.8 | - | 13.1 | 8.8 | . | . | 16.5 | -
COC(=O)[C@]12C[C@H](CC(=O)N3CCCC3)C(=O)N(CCC3=CCCCC3)C1=C[C@H](C1CCCC1)O[C@@H]2C | - | - | - | - | . | . | . | . | . | . | .
Nc1nc(-c2ccc(-c3ccccc3)cc2)cs1 | - | - | 6.3 | 19 | - | 10 | 6.8 | . | . | 20 | -
COc1cc(N=Nc2ccccc2C(=O)O)ccc1O | - | - | - | - | - | . | . | . | . | . | .
Cc1cccnc1NC(=O)Cn1nc(-c2ccccc2)oc1=S | - | 1.0 | 4.9 | 19 | - | 12 | 7.5 | . | . | 17 | -
